Source: the supplement of paper PMC10338343
± gives the standard deviation.

Tested on: MILI (PIWIL2) piRISC loaded with L1MC piRNA (26 nt)
Assay: pre-steady-state target cleavage rate (min^-1); guide: L1MC piRNA 5'p-UAACUAAAUACUAUGCAAGCUGUAGG; MIWI and MILI are mouse PIWI proteins and EfPiwi is from a freshwater sponge; tags in brackets are library labels; higher = faster piRNA-guided slicing of the target
Settings: auxiliary factor: 500 nM mouse GTSF1
Procedure, shortened: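 The method was Cleave-'n-Seq, in which uncleaved targets from a transcribed, DNA-blocked target RNA library were sequenced after exposure to active affinity-purified piRISC carrying one synthetic guide, with or without GTSF1 partner protein. Reactions contained 0.1 nM library, 1 nM piRISC and, where present, 500 nM GTSF1 in HEPES–potassium acetate buffer at 33 °C for 0–8 or 0–960 min. Reads were normalised to depth and to weakly complementary targets, three trials were pooled, and k3 was capped at 0.0001 min^-1. The pre-steady-state cleavage rate came from a burst-and-steady-state fit.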

First: UCCUGGAACAGCUUGCAUAGUAUUAGUUA
Second: UCCUCGCUACAGCUUGCAUAGUAUUUAGUUA
The “pre-steady-state target cleavage rate” value of the first is lower: 0.199 ± 0.016 for the first, 0.276 ± 0.02 for the second.

First: UCCUCCAACAGCUUGCUUAGUAUUUAGUUA
Second: UCCUGGUACAGGUUGCUUAGUAUUUAGUUA
The “pre-steady-state target cleavage rate” value of the first is lower: 0.262 ± 0.017 for the first, 0.328 ± 0.022 for the second.

First: UCCUGCUACAGGAAGCAUAGUAUUUAGUUA
Second: UCCUGCUACAGCUUCAUAGUAUUUAGUUA
The “pre-steady-state target cleavage rate” value of the first is higher: 0.282 ± 0.014 for the first, 0.231 ± 0.019 for the second.

First: UCCUCCUACACUUGCAUAGUAUUUAGUUA
Second: UCCUGCAACUGCUUGCAUAGUAUUUAGUUA
The “pre-steady-state target cleavage rate” value of the first is lower: 0.248 ± 0.016 for the first, 0.322 ± 0.025 for the second.

Compared with UCCUGCUUCAGCUUGCAUAGUAUUUAGUUA, UCCUCCUACAGCUUGCCUAGUAUUUAGUUA is lower in “pre-steady-state target cleavage rate” value: 0.312 ± 0.019 for the first, 0.253 ± 0.022 for the second.

Compared with UCCUCGUACAGCUUGCAUAGUUUUUAGUUA, UCCUCGUACAGCUUGCUUAGUAUUUAGUUA is higher in “pre-steady-state target cleavage rate” value: 0.0651 ± 0.008 for the first, 0.286 ± 0.016 for the second.

First: UCCUGCAACAGCUUGCUUAGUAUUUAGUUA
Second: UCCUGCUACAGCUUGCUUUGUAUUUAGUUA
The “pre-steady-state target cleavage rate” value of the first is higher: 0.293 ± 0.016 for the first, 0.183 ± 0.015 for the second.

Compared with UCCUGGAACGAGCUUGCAUAGUAUUUAGUUA, UCCUGGAUCAGCUUGCAUAGUAUUUAGUUUA is higher in “pre-steady-state target cleavage rate” value: 0.239 ± 0.024 for the first, 0.358 ± 0.025 for the second.

First: UCCUGGAUGUGCUUGCAUAGUAUUUAGUUUA
Second: UCCUGGAACAGCUUGCAUAGUAUUUAAGUUA
The “pre-steady-state target cleavage rate” value of the first is lower: 0.141 ± 0.015 for the first, 0.195 ± 0.029 for the second.

Compared with UCCUGCAAGAGCUUGCAUAGUAUUUAGUUA, UCCUCCAACACCUUGCAUAGUAUUUAGUUA is lower in “pre-steady-state target cleavage rate” value: 0.292 ± 0.025 for the first, 0.192 ± 0.022 for the second.

Going from UCCUGGAACUAGCUUGCAUAGUAUUUAGUUA to UCCUGCUACAGCUUGGAUUGUAUUUAGUUA, the “pre-steady-state target cleavage rate” value falls from 0.132 ± 0.021 to 0.0899 ± 0.011.

Going from UCCUGCUACAGCUUGCAUAGGUAUUUAGUUA to UCCUCCUACAGCGUGCAUAGUAUUUAGUUA, the “pre-steady-state target cleavage rate” value rises from 0.00815 ± 0.0047 to 0.309 ± 0.021.

First: UCCUGGAACAGACUUGCAUAGUAUUUAGUUA
Second: UCCUCCUACUCCUUGCAUAGUAUUUAGUAA
The “pre-steady-state target cleavage rate” value of the first is higher: 0.217 ± 0.014 for the first, 0.147 ± 0.017 for the second.

Going from UCCUGCUACAGCGUUGCAUAGUAUUUAGUUA to UCCUGGAUGAGCCUGCAUAGUAUUUAGUUA, the “pre-steady-state target cleavage rate” value falls from 0.267 ± 0.018 to 0.157 ± 0.019.

UCCUGGAUCACGCUUGCAUAGUAUUUAGUUA and UCCUGGAUGAGCUAGCAUAGUAUUAAGUUA are within error of each other in “pre-steady-state target cleavage rate” value: 0.205 ± 0.018 for the first, 0.226 ± 0.023 for the second.

Going from UCCUGCUACAGCUUGCAAAGUAUUUAGUUA to UCCUGGUACAGCUUGCAUAGUAUCUUAGUUA, the “pre-steady-state target cleavage rate” value rises from 0.13 ± 0.012 to 0.188 ± 0.031.

Going from UCCUCCUACAGGUUGCAUAGUAAUUAGUUA to UCCUCGUACAGCUUGCAUAGUAUUUAGUUA, the “pre-steady-state target cleavage rate” value rises from 0.205 ± 0.018 to 0.32 ± 0.015.

Going from UCCUGGUACAGCUUGCAUAGUAUUUAGUAA to UCCUCCUACUGCUUGCAUUGUAUUUAGUUA, the “pre-steady-state target cleavage rate” value falls from 0.283 ± 0.036 to 0.212 ± 0.013.

Compared with UCCUGGACCAGCUUGCAUAGUAUUUAGUUA, UCCUGGAUCAGGUUGCAUUGUAUUUAGUUA is lower in “pre-steady-state target cleavage rate” value: 0.246 ± 0.02 for the first, 0.115 ± 0.0091 for the second.

UCCUGGAUCAGCUUGCUUAGUAUUUAGUUA and UCCUGGUACAGCUAGCUUAGUAUUUAGUUA are the same in “pre-steady-state target cleavage rate” value: 0.248 ± 0.019 for the first, 0.248 ± 0.023 for the second.
